High-throughput results as filed in PubChem.
CSC inhib – blocks cancer stem cells. 1.1% of 300,000 active. AID 2717. cancer stem cell-like cells viability, luminescence. inhibition, % at 7.5 µM; in the data active = inhibition above about 75%; tested in HMLE shEcad cells
Gli-Sufu antag – Gli-Sufu pathway antagonism; Sufu-KO-LIGHT fibroblasts, Gli luciferase reporter luminescence; 0.74% of 340,000 active; inhibition, % at 5 µM;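 active = inhibition above about 55%, limit read from the data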
Beta cell apopt – beta cell apoptosis inhibition | INS-1E cytokine-induced death, ATP luminescence, 48 h; percent of positive-control rescue, neutral wells zero | protection from apoptosis, % (test concentration not listed) | 0.8% of 300,000 active | AID 435005;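 active = Every replicate reaches about 75%, or at least half do and their mean reaches it too, limit read from the data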;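 note: higher means more ATP so stronger rescue from cytokine killing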
NR3A LBD binder – modulators (binders) of human NR3A ligand-binding domain; Tm shift relative to glycine control, % at 25 µM; NR3A LBD differential scanning fluorimetry, Tm shift; 0% = protein alone, 100% = glycine-bound protein; AID 1259313; 2.5% of 340,000 active;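 active = melting temperature shift of at least 10% of the positive control shift, at one fixed dose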
MPTP block – permeability transition pore inhibition; isolated mouse mitochondria, Ca2+ swelling absorbance, 30 min; inhibition, % at 10 µM; 1.4% of 360,000 active; AID 602449;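 active = inhibition of 50% or more, scaled per plate between neutral and stimulator controls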
Mdm2-MdmX inh – human Mdm2/MdmX binding inhibition. AID 485346. 3% of 330,000 active. inhibition, % at 8 µM. O15151+Q00987. SaOS-2 split-luciferase Mdm2/MdmX complementation, luminescence;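 active = inhibition of at least 50% at 8 µM in the primary screen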
Target sequence (O15151 whole entry, looked up): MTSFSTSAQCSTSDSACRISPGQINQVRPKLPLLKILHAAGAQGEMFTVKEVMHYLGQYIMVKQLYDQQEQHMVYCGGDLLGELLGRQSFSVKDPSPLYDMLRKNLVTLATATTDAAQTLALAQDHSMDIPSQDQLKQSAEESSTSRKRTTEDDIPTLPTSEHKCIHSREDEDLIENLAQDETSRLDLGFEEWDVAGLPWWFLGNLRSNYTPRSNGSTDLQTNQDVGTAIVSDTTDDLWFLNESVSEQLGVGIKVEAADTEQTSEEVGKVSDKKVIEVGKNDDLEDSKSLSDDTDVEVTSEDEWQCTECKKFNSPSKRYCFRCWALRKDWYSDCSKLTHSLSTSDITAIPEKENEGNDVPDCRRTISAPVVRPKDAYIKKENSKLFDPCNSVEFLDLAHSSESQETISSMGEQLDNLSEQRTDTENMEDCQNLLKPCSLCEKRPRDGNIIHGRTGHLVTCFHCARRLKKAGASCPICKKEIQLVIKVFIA
Target sequence (Q00987 whole entry, looked up): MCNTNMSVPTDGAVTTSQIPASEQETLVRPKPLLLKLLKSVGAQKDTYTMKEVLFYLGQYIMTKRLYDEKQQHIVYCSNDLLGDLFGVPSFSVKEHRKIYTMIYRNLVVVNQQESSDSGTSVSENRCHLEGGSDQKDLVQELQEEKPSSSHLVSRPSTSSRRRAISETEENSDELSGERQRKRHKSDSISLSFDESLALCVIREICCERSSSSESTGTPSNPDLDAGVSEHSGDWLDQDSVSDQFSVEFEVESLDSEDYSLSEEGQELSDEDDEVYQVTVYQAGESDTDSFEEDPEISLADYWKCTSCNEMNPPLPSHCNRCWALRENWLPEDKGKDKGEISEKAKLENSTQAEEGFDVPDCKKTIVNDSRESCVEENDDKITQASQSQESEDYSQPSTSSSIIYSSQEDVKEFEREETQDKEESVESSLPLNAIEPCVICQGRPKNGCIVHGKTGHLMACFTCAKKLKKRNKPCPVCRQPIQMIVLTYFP
Each line names hits and unclear results; the compound was inactive in the other large screens. Sampled rows, rich in hits. Any-hit rate of the full collection: about 6.6%.

O=c1c2ccccc2cnn1-c1nc2ccccc2[nH]1	Gli-Sufu antag 81 (no result: CSC inhib, Beta cell apopt, Mdm2-MdmX inh)
CN1CCN(c2ccc(CNC(=O)c3cccc4c(-c5ccc(F)c(F)c5)coc34)cc2)CC1	none (no result: CSC inhib, Gli-Sufu antag, Beta cell apopt, NR3A LBD binder, Mdm2-MdmX inh)
CC(=O)Nc1cccc(NC(=O)c2cccc(-c3ccc(O)cc3)c2)c1	NR3A LBD binder 10 (no result: CSC inhib)
CCOc1ccc(S(=O)(=O)N2CCOCC2)cc1NC(=O)CSC(=S)N1CCCC1	none
O=C(CSc1ccccn1)Nc1ccc2[nH]c(=O)[nH]c2c1	none
CCCS(=O)(=O)NC(=O)C1(C)CCCN(C(=O)c2cc3ccccc3s2)C1 (stereo unspecified)	none (no result: CSC inhib, Gli-Sufu antag, Beta cell apopt, NR3A LBD binder, Mdm2-MdmX inh)
Cc1ccc(Cn2c(C(C)Nc3nc(-c4ccc(Cl)c([N+](=O)[O-])c4)cs3)nc3cc(C(F)(F)F)ccc32)cc1 (stereo unspecified)	NR3A LBD binder 14
O=C(CC(=O)N/N=C/c1c(Cl)cccc1Cl)NCc1cccnc1	none
CC(C)=NN/C(N)=N/C(=S)Nc1ccc(C)cc1	NR3A LBD binder 13
O=C(CCCN=C1NS(=O)(=O)c2ccccc21)OCC(=O)c1ccccc1	none
Cn1nnnc1SCSc1nnnn1C	none
Cc1cc(N)n(-c2nc3ccccc3s2)n1	NR3A LBD binder 32
Oc1ccc(N=Nc2n[nH]c(-c3ccc(Br)cc3)n2)cc1	NR3A LBD binder 26.9 (no result: Mdm2-MdmX inh)
CC(=NNC(=S)SCc1ccccc1)c1ccccn1	Gli-Sufu antag 78.2 (no result: CSC inhib, Beta cell apopt, Mdm2-MdmX inh)
Cc1cc(NC(=O)c2sc(Nc3ccc(F)c(Cl)c3)nc2N)no1	NR3A LBD binder 23
CC1=C(C(=O)N(C(C)C)C(C)C)CC(CC(=O)NCCc2ccccn2)C(=O)N1Cc1ccccc1 (stereo unspecified)	none (no result: CSC inhib, Gli-Sufu antag, Beta cell apopt, NR3A LBD binder, Mdm2-MdmX inh)
COc1ccc(CCNC(=O)CN2C(=O)NC(Cc3c[nH]c4ccccc34)C2=O)cc1 (stereo unspecified)	NR3A LBD binder 24.9
CCN(CC)c1ccc(/C=C(\C#N)c2ccccn2)cc1	CSC inhib 78
CC(C)C(NC(=O)c1ccc(F)cc1)C(=O)N1CCN(C(=O)c2ccco2)CC1 (stereo unspecified)	none
Cc1nc(NC(=O)c2ccccc2)sc1-c1csc(Nc2ccc(Cl)cc2)n1	none (no result: Gli-Sufu antag, NR3A LBD binder, MPTP block)
CNc1nc(Cl)c(SC)c(NCc2cccc(OC)c2)n1	NR3A LBD binder 17
COc1ccc(NC(=O)c2cn(-c3ccccc3)nc2-c2cc3ccccc3o2)cc1	NR3A LBD binder 10.7 (no result: CSC inhib)
O=C(NCC(c1cccs1)N1CCOCC1)c1ccc(Cl)s1 (stereo unspecified)	CSC inhib 77.9
CCN1C(=O)/C(=C/c2nc3ccccc3c(=O)[nH]2)c2ccccc21	none (no result: Mdm2-MdmX inh)
Clc1ccc(SCc2cc(N3CCOCC3)nc(-c3ccccn3)n2)cc1	Beta cell apopt 98.9
CN(Cc1ccccc1)C(=O)c1cccc(NC(=O)Cc2ccc(NC(=O)C3CCN(C(=O)C4CC4)CC3)cc2)c1	none (no result: CSC inhib, Beta cell apopt, Mdm2-MdmX inh)
CS(=O)(=O)N(CC(=O)Nc1cccc(Br)c1)Cc1ccccc1	none (no result: CSC inhib, Beta cell apopt)
O/N=C/c1cccc[n+]1CCCCCC[n+]1ccccc1/C=N/O	none
CC1=C(C(=O)N(C(C)C)C(C)C)CC(CC(=O)NC2CC2)C(=O)N1CCCN1CCCC1=O (stereo unspecified)	none (no result: CSC inhib, Gli-Sufu antag, Beta cell apopt, NR3A LBD binder, Mdm2-MdmX inh)
COc1ccc(OC)c(NC(=O)Cn2cc(C#N)c3cc(Br)ccc32)c1	NR3A LBD binder 15
CC1CN(C(=O)CSc2nc(N)cc(N)n2)CC(C)O1 (stereo unspecified)	none (no result: CSC inhib)
Cc1ccc(-c2nc3ncccc3o2)cc1NC(=O)c1cccs1	none
O=C(CSCc1ccc(Cl)cc1)N/N=C/c1ccc(OCC(=O)Nc2ccccc2)cc1	NR3A LBD binder 10
OCCNc1ncnc2c1c(-c1ccccc1)c(-c1ccccc1)n2Cc1ccco1	none
CCN(CC)c1ccc(/C=N/NC(=O)c2c[nH]c3ccccc23)cc1	none
COc1ccc(N2C(=O)CC(C)(C)CC2=O)cc1OC	none
CN(C(=O)c1cccc(NC(=O)Cc2cccc(NC(=O)C3CCN(C(=O)CCc4ccccc4)CC3)c2)c1)C1CC1	none (no result: CSC inhib, Beta cell apopt, Mdm2-MdmX inh)
Cc1ccc2oc(C(=O)NCc3ccc(S(N)(=O)=O)cc3)cc(=O)c2c1	none
COc1ccc(N2CCN(S(=O)(=O)c3ccc(C(=O)NCc4ccco4)cc3)CC2)cc1	NR3A LBD binder 28 (no result: CSC inhib, Beta cell apopt)
COc1ccc(OC)c(NC(=O)/C=C/c2ccccc2[N+](=O)[O-])c1	none
O=C(CCc1ccccc1Cl)Nc1ccc(S(=O)(=O)N2CCOCC2)cc1	NR3A LBD binder 19
CC1(C(=O)NS(=O)(=O)c2ccc(Cl)cc2)CCN1C(=O)CCc1cccs1 (stereo unspecified)	none (no result: CSC inhib, Gli-Sufu antag, Beta cell apopt, NR3A LBD binder, Mdm2-MdmX inh)
CN(CC(=O)Nc1ccc(Cl)c(C(F)(F)F)c1)C(=O)c1cc(-c2ccncc2)nc2ccccc12	NR3A LBD binder 21 (no result: CSC inhib)
COc1ccccc1CCNC(=O)C(=O)NCCC1CCCCN1S(=O)(=O)c1ccccc1 (stereo unspecified)	none (no result: NR3A LBD binder)
O=C(O)c1ccc(Oc2ccc(C(F)(F)F)cn2)cc1	none (no result: Beta cell apopt)
CC(C)N1CCN(CCCc2ccccc2)CC1CCO (stereo unspecified)	none (no result: Beta cell apopt)
O=C(N/N=C/c1ccc(O)cc1O)C(=O)N/N=C/c1ccc(O)cc1O	NR3A LBD binder 36.2
CC(=O)Nc1ccc(N2S(=O)(=O)c3ccccc3S2(=O)=O)cc1	NR3A LBD binder 11.0
CC(C)(C)C(=O)Nc1ccc(C(=O)N/N=C/c2ccccc2OC(=O)c2ccccc2)cc1	Beta cell apopt 86.7
O=C(Nc1ccccn1)c1ccc(Br)c(S(=O)(=O)N2CCCCC2)c1	NR3A LBD binder 12.6
Cc1nc(C)c(-c2csc(Nc3ccc(S(N)(=O)=O)cc3)n2)s1	NR3A LBD binder 32 (no result: CSC inhib, Beta cell apopt)
Oc1ccc(/C=N/NC(=S)Nc2cccnc2)c(O)c1	NR3A LBD binder 11.8
COc1ccc(/C=N/NC(=O)c2nc(Cl)c(Cl)c(N)c2Cl)cc1COc1ccc(F)cc1F	NR3A LBD binder 10.0
Cc1ccc(C)c(NC(=O)CCOc2ccccc2)c1	none (no result: Mdm2-MdmX inh)
CCCCNC(=O)C1C(c2ccc(OC)cc2)=Nc2ccccc2N1C(=O)c1cccnc1 (stereo unspecified)	none (no result: CSC inhib, Gli-Sufu antag, Beta cell apopt, NR3A LBD binder, Mdm2-MdmX inh)
COc1cc([N+](=O)[O-])cc(/C=N/NC(=O)Cn2nccc2C)c1O	none
c1ccc2c(-c3csc(-c4ccncc4)n3)c[nH]c2c1	NR3A LBD binder 27
Cc1sc(NC(=O)/C=C/c2ccc3c(c2)OCO3)nc1-c1ccccc1	CSC inhib 108.1
NC(=O)c1ncn([C@@H]2O[C@H](CNCc3ccccc3C#Cc3ccccc3)[C@@H](O)[C@H]2O)n1	NR3A LBD binder 11.3 (no result: CSC inhib, Beta cell apopt, Mdm2-MdmX inh)
NC(=O)c1ccc(NC(=O)Nc2ccc3c(c2)OCO3)cc1	NR3A LBD binder 13.0
Cc1ccc(-n2c(=O)c3sccc3n(Cc3cc(=O)n4cc(Cl)ccc4n3)c2=O)cc1F	NR3A LBD binder 15
